Read-out in experiment [1]: Human Leukocyte Antigen - DR isotype (HLADR), HLA-DRA (gene 3122)
Put plainly: BSK_BE3C_HLADR: BioMAP Diversity Plus: BE3C Assay for Human Leukocyte Antigen - DR isotype (HLADR) Biomarker Activity (AID 2283032). To be noted: primary human bronchial epithelial cells; actives raise or lower the signal. In short, it runs like this:
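Cell-surface HLA-DR ELISA readout at 24 h after dosing in the BE3C primary human lung bronchial epithelial system; gain or loss of signal against DMSO, with parallel sulforhodamine B staining of total protein for overt cytotoxicity.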

Read-out in experiment [2]: Interferon-gamma inducible Protein 10 (IP10), CXCL10 (gene 3627)
The experiment is described as follows: BSK_BE3C_IP10: BioMAP Diversity Plus: BE3C Assay for Interferon-gamma inducible Protein 10 (IP10) Biomarker Activity (AID 2283034). To be noted: primary human bronchial epithelial cells; actives raise or lower the signal. In short, it runs like this:
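IP-10 quantified by ELISA in human primary bronchial epithelial cell cultures at 24 hours post-dosing. Gain or loss of signal fitted relative to DMSO; parallel SRB staining assessed overt cytotoxicity.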

Read-out in experiment [3]: Monokine induced gamma interferon (MIG), CXCL9 (gene 4283)
Put plainly: BSK_BE3C_MIG: BioMAP Diversity Plus: BE3C Assay for Monokine induced gamma interferon (MIG) Biomarker Activity (AID 2283035). To be noted: primary human bronchial epithelial cells; actives raise or lower the signal. In short, it runs like this:
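ELISA quantified MIG after 24 h exposure of primary bronchial epithelial cultures, analysed in both directions relative to DMSO. Cytotoxicity tracked in parallel cultures by sulforhodamine B staining.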

Read-out in experiment [4]: Transforming growth factor beta 1 (TGFb1), TGFB1 (gene 7040)
The experiment is described as follows: BSK_BE3C_TGFb1: BioMAP Diversity Plus: BE3C Assay for Transforming growth factor beta 1 (TGFb1) Biomarker Activity (AID 2283036;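 on outcome: TGF-b1 protein level measured by ELISA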). To be noted: primary human bronchial epithelial cells; actives raise or lower the signal. In short, it runs like this:
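ELISA readout of TGF-b1 from human lung bronchial epithelial primary cells, taken 24 h post-treatment. Gain or loss of signal fitted relative to DMSO baseline, with parallel SRB staining for overt cytotoxicity.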

Read-out in experiment [5]: urokinase plasminogen activator (uPA), PLAU (gene 5328)
Put plainly: BSK_BE3C_uPA: BioMAP Diversity Plus: BE3C Assay for urokinase plasminogen activator (uPA) Biomarker Activity (AID 2283038).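 On outcome: uPA protein level quantified by ELISA in cell cultures; uPA read one day after compound addition.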 To be noted: primary human bronchial epithelial cells; actives raise or lower the signal. In short, it runs like this:
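Using confluent primary human lung bronchial epithelial cultures, we dosed chemicals, waited 24 h, then ran a uPA ELISA, fitting bidirectionally against DMSO.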

Read-out in experiment [6]: Urokinase-type plasminogen activator receptor (uPAR), PLAUR (gene 5329)
The experiment is described as follows: BSK_BE3C_uPAR: BioMAP Diversity Plus: BE3C Assay for Urokinase-type plasminogen activator receptor (uPAR) Biomarker Activity (AID 2283039).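 On outcome: cells exposed to compound for one day before measurement.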 To be noted: primary human bronchial epithelial cells; actives raise or lower the signal. In short, it runs like this: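 uPAR levels were measured by ELISA after 24 h compound treatment of primary human bronchial epithelial cells, fitted in both directions relative to DMSO. Parallel SRB staining served as the cytotoxicity read-out.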

Read-out in experiment [7]: Interleukin-6 (IL6), IL6 (gene 3569)
The experiment is described as follows: BSK_CASM3C_IL6: BioMAP Diversity Plus: CASM3C Assay for Interleukin-6 (IL6) Biomarker Activity for (AID 2283040). To be noted: primary human coronary artery smooth muscle cells; actives raise or lower the signal.

Read-out in experiment [8]: Tissue plasminogen activator (tPA), PLAT (gene 5327)
Put plainly: BSK_BE3C_tPA: BioMAP Diversity Plus: BE3C Assay for Tissue plasminogen activator (tPA) Biomarker Activity (AID 2283041).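 On outcome: tPA level quantified by ELISA one day after compound addition.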 To be noted: primary human bronchial epithelial cells; actives raise or lower the signal. In short, it runs like this:
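tPA measured by ELISA 24 h after dosing human primary bronchial epithelial cells (BE3C system). Changes in either direction were fitted against DMSO. Parallel cultures were stained with SRB to flag overt cytotoxicity.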

Read-out in experiment [9]: Interleukin-8 (IL8), CXCL8 (gene 3576)
Put plainly: BSK_CASM3C_IL8: BioMAP Diversity Plus: CASM3C Assay for Interleukin-8 (IL8) Biomarker Activity (AID 2283042).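 Further: IL-8 protein level quantified by ELISA.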 To be noted: primary human coronary artery smooth muscle cells; actives raise or lower the signal.

Read-out in experiment [10]: Human Leukocyte Antigen - DR isotype (HLADR), HLA-DRA (gene 3122)
Put plainly: BSK_CASM3C_HLADR: BioMAP Diversity Plus: CASM3C Assay for Human Leukocyte Antigen - DR isotype (HLADR) Biomarker Activity (AID 2283043).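 Further: cell-surface HLA-DR protein level quantified by ELISA.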 To be noted: primary human coronary artery smooth muscle cells; actives raise or lower the signal.

Read-out in experiment [11]: Macrophage colony-stimulating factor (MCSF), CSF1 (gene 1435)
The experiment is described as follows: BSK_CASM3C_MCSF: BioMAP Diversity Plus: CASM3C Assay for Macrophage colony-stimulating factor (MCSF) Biomarker Activity (AID 2283044).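 Further: M-CSF protein amount quantified by ELISA after 24 h exposure.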 To be noted: primary human coronary artery smooth muscle cells; actives raise or lower the signal.

Read-out in experiment [12]: Low-density lipoprotein receptor (LDLR), LDLR (gene 3949)
The experiment is described as follows: BSK_CASM3C_LDLR: BioMAP Diversity Plus: CASM3C Assay for Low-density lipoprotein receptor (LDLR) Biomarker Activity (AID 2283045).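 Further: LDLR protein level on the cell surface quantified by ELISA.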 To be noted: primary human coronary artery smooth muscle cells; actives raise or lower the signal.

Read-out in experiment [13]: Monocyte Chemoattractant Protein-1 (MCP1), CCL2 (gene 6347)
The experiment is described as follows: BSK_CASM3C_MCP1: BioMAP Diversity Plus: CASM3C Assay for Monocyte Chemoattractant Protein-1 (MCP1) Biomarker Activity (AID 2283046).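 Further: MCP-1 level quantified by ELISA 24 h after dosing.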 To be noted: primary human coronary artery smooth muscle cells; actives raise or lower the signal.

The nature of experiment [14]: BSK_CASM3C_Proliferation: Cell Proliferation Assessment in the BioMAP Diversity Plus: CASM3C Assay (AID 2283047).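 Further: sulforhodamine B total protein stain as relative cell number at 560 nm; sub-confluent cells exposed 48 h before staining; fitted both ways against DMSO so gain or loss of cell number.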 To be noted: primary human coronary artery smooth muscle cells.
Read-out in experiment [15]: Monokine induced gamma interferon (MIG), CXCL9 (gene 4283)
The experiment is described as follows: BSK_CASM3C_MIG: BioMAP Diversity Plus: CASM3C Assay for Monokine induced gamma interferon (MIG) Biomarker Activity (AID 2283048).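 Further: MIG protein level measured by ELISA.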 To be noted: primary human coronary artery smooth muscle cells; actives raise or lower the signal.

Read-out in experiment [16]: serum amyloid A (SAA), SAA1 (gene 6288)
Put plainly: BSK_CASM3C_SAA: BioMAP Diversity Plus: CASM3C Assay for serum amyloid A (SAA) Biomarker Activity (AID 2283049).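 Further: SAA protein level quantified by ELISA.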 To be noted: primary human coronary artery smooth muscle cells; actives raise or lower the signal.

The nature of experiment [17]: BSK_CASM3C_SRB: Viability Assessment in the BioMAP Diversity Plus: CASM3C Assay (AID 2283050). To be noted: primary human coronary artery smooth muscle cells.
Read-out in experiment [18]: Thrombomodulin, THBD (gene 7056)
Put plainly: BSK_CASM3C_Thrombomodulin: BioMAP Diversity Plus: CASM3C Assay for Thrombomodulin Biomarker Activity (AID 2283051).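 Further: thrombomodulin protein level measured by ELISA 24 h after dosing.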 To be noted: primary human coronary artery smooth muscle cells; actives raise or lower the signal.

Read-out in experiment [19]: Plasminogen activator inhibitor-1 (PAI1), SERPINE1 (gene 5054)
The experiment is described as follows: BSK_BE3C_PAI1: BioMAP Diversity Plus: BE3C Assay for Plasminogen activator inhibitor-1 (PAI1) Biomarker Activity (AID 2283037). To be noted: primary human bronchial epithelial cells; actives raise or lower the signal. In short, it runs like this: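 PAI-1 was measured by ELISA in human primary bronchial epithelial cultures 24 h after chemical dosing, with cytotoxicity checked by SRB total-protein staining in parallel cultures. Activity was fitted in both directions relative to DMSO.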

The source made the active and inactive calls. How the source made its calls: active means hit-call score of the fitted dose curve at least 0.9, where 1 is the maximum; inactive means score below 0.9.

Consider `CCCSC(=O)N(CCC)CCC`, for which the result in experiment [1], in [2], in experiment [3], in experiment [4], in experiment [5] and in experiment [6] was inactive. Further, the result in experiment [7], in experiment [8], in experiment [9], in experiment [10], in [11] and in experiment [12] was inactive. Moreover, the result in experiment [13], in experiment [14], in experiment [15], in [16], in [17] and in experiment [18] was inactive.

Regarding `Cc1ccc(N)c(N)c1`, the outcome in [1], in [2], in experiment [3], in [4], in experiment [19] and in experiment [5] was inactive. For the same molecule, the result in experiment [6], in experiment [7], in experiment [8], in experiment [9], in experiment [10] and in [11] was inactive. In addition, the outcome in [12], in [13], in [14], in experiment [15], in experiment [16] and in experiment [17] was inactive. Moreover, the AC50 (in general, the midpoint of the concentration-response curve, whichever way the signal moves) in [18] is 13.7 µM (active).

With `c1ccc(N=Nc2ccccc2)cc1`, the result in experiment [1], in experiment [2], in experiment [3], in experiment [4], in experiment [5] and in experiment [6] was inactive. In addition, the outcome in experiment [7], in experiment [8], in experiment [9], in experiment [10], in [11] and in experiment [12] was inactive. The result in experiment [13], in experiment [14], in experiment [15], in experiment [16], in experiment [17] and in [18] was inactive.

As for `c1ccc(C2CO2)cc1` (centres undefined), the result in experiment [1], in [2], in experiment [3], in experiment [4], in experiment [19] and in experiment [5] was inactive. Besides, the outcome in [6], in experiment [7], in experiment [8], in experiment [9], in experiment [10] and in experiment [11] was inactive. Further, the outcome in [12], in experiment [13], in experiment [14], in experiment [15], in experiment [16] and in experiment [17] was inactive. Moreover, in [18], the outcome was inactive.

`CCCCCCCCn1sccc1=O`: the AC50 is 7.16 µM (active) in experiment [1]; 9.14 µM (active) in [2]; 13.6 µM (active) in experiment [3]; 5.55 µM (active) in experiment [4]; 9.51 µM (active) in experiment [5]; 12.9 µM (active) in experiment [6]. The AC50 in [7] was 28.3 µM (active); in experiment [8] it was 6.84 µM (active); in [9], 14.3 µM (active); in experiment [10] it was 4.85 µM (active); in experiment [11], 10.8 µM (active); in experiment [12], 12.8 µM (active). In addition, the AC50 in experiment [13] is 15 µM (active); in [14] it was 1.28 µM (active); in experiment [15] it was 9.51 µM (active); in experiment [16] it was 17.2 µM (active); in experiment [17], 14.7 µM (active); in experiment [18], 35.8 µM (active).

As to `CC(C)(C)OOC(=O)c1ccccc1`, the result in [1], in experiment [2], in experiment [3], in experiment [4], in experiment [19] and in experiment [5] was inactive. The result in experiment [6], in experiment [7], in experiment [8], in experiment [9], in experiment [10] and in experiment [11] was inactive. The result in experiment [12], in [13], in experiment [15], in [16], in [17] and in experiment [18] was inactive. For the same molecule, in [14], the AC50 is 8.08 µM (active).

Turning to `CC(C)COC(=O)c1ccccc1C(=O)OCC(C)C`, the outcome in [1], in [2], in [3], in experiment [4], in experiment [5] and in [6] was inactive. The result in [7], in experiment [8], in experiment [9], in [10], in experiment [11] and in [12] was inactive. Moreover, the result in [13], in experiment [14], in experiment [15], in [16] and in experiment [17] was inactive. The AC50 in [18] is 20 µM (active).

Values taken from PubChem BioAssay (EPA / NIEHS).
